This is one part of a sample in which hits are shown more often than they occur.
VACV Venus inh = vaccinia inhibition (Venus reporter). Vaccinia virus Venus reporter expression, fluorescence. Potency, µM (doses to about 36.5 µM), for inactives: at the highest dose activity change, negative = inhibition, most hits filed as inhibitors. 0.46% of 330,000 active; calls by dose curve; tested in A549 cells; also: potency is read from the fitted curve at half-maximal effect; % is scaled to controls: 0 for no effect and ±100 for the full control effect; nearly all actives have a fitted effect of over 30% in size
Cycloheximide cs = affects cycloheximide protein synthesis inhibition readout, counter-screen; cell reporter, cycloheximide protein synthesis inhibition counterscreen; max response, %; 12% of 300,000 active; in the data active = max response mostly above about 13%, no sharp cut-off; inactive = mostly below about 14%; also: read at 38.3 µM for the half of the compounds with a filed dose; 0% is about no effect
MARV entry inh = Marburg virus entry inhibition | Marburg virus pseudotyped entry inhibition, cell reporter | Potency, µM (top dose mostly 37.8 µM), inactives show at the highest dose activity change, negative = inhibition, actives largely listed as inhibitors | 1.8% of 300,000 active; calls by dose curve; tested in HEK293 cells; also: potency is read from the fitted curve at half-maximal effect; % is scaled to controls: 0 for no effect and ±100 for the full control effect
VACV mCherry inh = vaccinia inhibition (mCherry reporter). Potency, µM (doses to about 36.5 µM), inactives show at the highest dose activity change, negative = inhibition, hits mostly inhibitors. 0.63% of 310,000 active. Vaccinia virus mCherry reporter infection, fluorescence. AID 720579; calls by dose curve; tested in A549 cells; also: potency is read from the fitted curve at half-maximal effect; % is scaled to controls: 0 for no effect and ±100 for the full control effect; nearly all actives have a fitted effect of over 35% in size
Lassa entry inh = Lassa virus entry inhibition; AID 540256; Lassa virus pseudotype entry inhibition, cell reporter; 1.2% of 300,000 active; Potency, µM (titrated, usually from 37.9 µM), for the others: at the top dose activity change, negative = inhibition, usual class: inhibitors; calls by dose curve; tested in HEK293 cells; also: potency is read from the fitted curve at half-maximal effect; % is scaled to controls: 0 for no effect and ±100 for the full control effect; nearly all actives have a fitted effect of over 50% in size
Shiga inhibitor = blocks Shiga toxin action in Vero cells; Vero cells, Shiga toxin protein synthesis inhibition reporter; 9.2% of 290,000 active; AID 2315; inhibition, % at 38.7 µM; in the data active = inhibition mostly above about 28%, no sharp cut-off; inactive = mostly below about 43%; also: 0% is about no effect
Active calls of the source: *; i = inactive; u = inconclusive; x = no result shown; ! = a repeat was not active; [ ] = dose if it differs, or a comment.

SMILES	VACV Venus inh	Cycloheximide cs	MARV entry inh	VACV mCherry inh	Lassa entry inh	Shiga inhibitor
Cc1cc(C)n(-c2nc3ccccc3c(=O)n2OCC(=O)N(C)C)n1	-5.2%	4.7	26.3%	x	7.5%	6.0
O=C(N/N=C/c1cc([N+](=O)[O-])ccc1O)c1ccc2c(c1)OCCO2	-10.8%	17.6*	u	-22.0%	u	16.5
COc1ccccc1CNC(=O)COC(=O)CSc1ccc(F)cc1	-16.9%	x	19.1%	i	-28.3%	x
Cc1ccc(OC(=O)N2CCOCC2)cc1	x	30.4*	u	x	11.2%	48.3*
S=C(Nc1ccccc1)Nc1cccc(Cl)c1Cl	x	-2.0	x	x	x	-5.3
Cc1ccc(-n2ncc3c2ncn2c(C)nnc32)cc1C	-0.4%	29.5*	-10.3%	i	-12.4%	62.9*
COCCNC(=S)Nc1ccc2nsnc2c1	-4.6%	16.4*	-0.1%	-6.5%	3.2%	-18.6
O=C(/C=C/c1ccc(-c2ccccc2[N+](=O)[O-])o1)c1ccco1	10.7%	37.2*	-16.5%[46.1 µM]	-15.0%	-4.2%	113.0*
COC(=O)c1ccc(C(=O)OC)c(NC2=NS(=O)(=O)c3ccccc32)c1	-13.0%	-2.4	-3.5%	i	-16.8%[14.3 µM]	-7.0
Fc1cccc(Nc2ncnc3c2cnn3-c2ccccc2)c1	u	30.2*	x	u	x	79.8*
O=C(c1cc(COc2ccc(F)cc2Cl)on1)N1CCCCCCC1	9.0%[7.34 µM]	32.2*	x	-1.3%[7.34 µM]	x	40.3*
COc1cccc(OC)c1OCCN1CCC(C(=O)NC(c2ccc3c(c2)OCO3)c2ccccn2)CC1 (centres undefined)	-18.8%	x	x	12.1%	x	x
CC(C)c1csc(CN2CCC(CCC(=O)NCC3CCCO3)CC2)n1 (centres undefined)	-15.5%	-0.6	u	-2.0%	-1.9%	-27.0
CC(C)C[C@H]1CNC(=S)N1C[C@H]1CCCN1C[C@H](Cc1ccc(O)cc1)N1C[C@H](CC(C)C)N(CCc2ccccc2)C1=S	-28.7%	x	x	-15.1%	x	x
Cc1ccc(CNC(=O)CCC2CCCN(Cc3cccc4cccnc34)C2)o1 (centres undefined)	1.6%	4.6	1.6%[46.1 µM]	-6.4%	3.8%	-5.7
Cc1cc(O)c(NC(=O)c2ccc(Br)o2)cc1C	x	46.1*	15.6%	x	u	65.8*
CC(=O)Nc1cccc(NC(=O)c2cccc(Cl)c2)c1	10.2%	x	x	i	x	x
Cc1cnc(NC(=O)c2cccs2)s1	-12.7%	28.8*	u	-11.8%	u	67.3*
Cc1csc(NC(=O)CSC2=NS(=O)(=O)c3ccccc3N2)n1	1.6%	x	u	-1.7%	0.3%	x
CCS(=O)(=O)Nc1ccc(-c2cn3ccsc3n2)cc1	-11.1%	x	x	-11.9%	22.5%[46.1 µM]	x
Cc1cccc(OCc2nc3ccccc3n2C)c1	x	37.4*	x	x	x	29.1*
COc1ccc2cc(C(=O)OC(C)C)sc(=O)c2c1OC	-5.3%	13.5*	16.6%	i	u	30.4*
O=C(c1ccc(Cl)cc1)c1c[nH]c(C(=O)NNc2cccc(Cl)n2)c1	11.2µM*	-3.6	u	u	u	-7.9
O=C(CCc1nc(-c2ccccc2)no1)NC1CCCCC1	x	12.4*	22.5%	x	2.1%	28.6
O=C(Nc1cc(Cl)cc2c1-c1ccc(Cl)cc1C2O)C(Cl)Cl (centres undefined)	-26.2%	x	u	-25.7%	12.6µM*	x
SMILES	VACV Venus inh	Cycloheximide cs	MARV entry inh	VACV mCherry inh	Lassa entry inh	Shiga inhibitor
CN(C)S(=O)(=O)c1ccc(C(=O)OCC2CC2(Cl)Cl)cc1 (centres undefined)	-12.9%	-5.3	-2.3%[46.1 µM]	-1.2%	-0.2%	-9.0
Cc1cc(C(=O)Nc2ccccc2-c2nc(CNC(=O)c3ccccc3Cl)c(C)o2)c(C)o1	-8.7%	x	x	i	x	x
O=[N+]([O-])c1ccc(O)c(C(C#Cc2ccccc2)N2CCOCC2)c1 (centres undefined)	-19.2%	25.9*	u	i	u	66.2*
S=C(Nc1ccc2c(c1)OCO2)Nc1ccc2c(c1)OCO2	-15.4%	54.5*	16.4%	-20.4%	12.1%	66.3*
O=C(NC1=NCCS1)C1CCN(S(=O)(=O)c2cc([N+](=O)[O-])ccc2Cl)CC1	-24.4%	x	u	u	-19.9%	x
Nc1nn(-c2ccccc2)nc1C(=O)OCc1ccccc1F	x	31.2*	x	x	x	98.9
CC1CCc2c(sc(NC(=O)C3CCCO3)c2C#N)C1 (centres undefined)	-17.4%	37.3*	-3.3%	-4.9%	u	106.6*
COc1ccc(CCCC(=O)N/N=C/c2cccc(OC)c2O)cc1C	u	28.2*	u	u	u	52.3*
Cc1ccc(NC(=O)Nc2cccc([N+](=O)[O-])c2)nc1	-3.9%	20.3*	-2.2%[46.1 µM]	6.7%	-0.3%	85.1*
COc1ccc(OC(=O)/C=C/c2ccc([N+](=O)[O-])cc2)cc1	0.5%	-2.3	21.9%[46.1 µM]	i	7.3%[46.1 µM]	2.8
CCn1cc(/C=N/O)c(C)n1	10.6%	-1.3	19.3%[46.1 µM]	-3.1%	23.4%	-7.8
CN(c1nnc(NC(=O)Nc2ccccc2C(F)(F)F)s1)C1CCCCC1	-2.9%	x	27.3%[46.1 µM]	-7.8%	-0.1%[46.1 µM]	x
N#CCOc1ccccc1/C=C/c1nc2ccccc2c(=O)[nH]1	-20.2%	29.6*	u	-4.4%	u	83.2*
O=C(NC(=S)Nc1ccc(F)c(Cl)c1)C1CC1	-11.4%	27.7*	1.4%[46.1 µM]	i	u	16.8
O=C(Nc1ccc(-c2cn3ccccc3n2)cc1)c1ccc(Cl)cc1	-5.0%	-9.3	1.5%	x	0.9%	9.0
O=C(O)/C=C/c1cn(-c2ccccc2)nc1-c1ccc2c(c1)OCCO2	-9.6%	-2.1	-6.8%[46.1 µM]	i	-0.5%	20.6
O=C(CSc1ccsc1[N+](=O)[O-])Nc1cccc(F)c1	x	21.4*	x	x	x	29.9
CCOC(=O)NN=C1C[C@@H](O)[C@@H](O)[C@@H]2[C@H]3C(=O)N(Cc4ccc5c(c4)OCO5)C(=O)[C@@H]3CC[C@H]12	x	x	-22.0%[14.2 µM]	x	x	x
CN=c1nc(-c2ccccc2)n(-c2ccccc2)s1	-25.5%	x	14.1µM*!	-15.0%	23.1µM*	x
Fc1ccc(-c2csc3ncnc(N4CCc5ccccc5C4)c23)cc1	1.6%	5.1	u	-2.8%	-40.7%	-5.2
O=C(CN1C(=O)/C(=C\c2cccs2)SC1=S)Nc1cccc(C(=O)O)c1	-8.7%	11.4	u	u	-17.6%[46.1 µM]	52.7*
Cc1ccc2oc(=O)c(-c3nc4ccc(C)cc4[nH]3)cc2c1	u	x	x	u	2.7%[46.1 µM]	x
COc1c(C=NNC(N)=O)c(OC)c(OC)c2c1CCO2	8.1%	x	15.4%[46.1 µM]	-8.5%	5.8%[46.1 µM]	x
Cc1ccc(/C=N/NC(=O)Cc2c(F)cccc2Cl)s1	x	54.4*	x	x	x	78.6*
COCC(C)NC(=O)Cc1ccc(Cl)cc1 (centres undefined)	-1.1%	-2.8	-16.6%[46.1 µM]	-4.3%	9.4%	-8.3
C=C(C)CSc1nc2sc3c(c2c(=O)n1-c1ccccc1)CCC(C)C3 (centres undefined)	-13.9%	x	x	-24.9%	2.7%[46.1 µM]	x
COC(=O)c1ccccc1NC(=O)COCc1cc(-c2cccs2)on1	-6.2%	x	x	-12.9%	10.8%[46.1 µM]	x
CC(C)(C)c1ccccc1NC(=O)Cn1c(=O)cnc2ccccc21	-6.9%	-1.5	9.6%[46.1 µM]	i	2.0%	-5.2

Source: PubChem
